# In PubChem BioAssay:
# Inconclusive results are not listed. Calls of active or inactive are those of the source. Rule as the data show it, unless noted: active = inhibition above about 80%; inactive = the rest.
# Columns and labels:
# [1] = viability loss in pontine glioma line – cell-based, SU-DIPG-XVII, MIPE5.0, CellTiter-Glo, qHTS, dose response (AID 1347060; cut-off not given, nearly all actives have AC50 up to about 26 µM); conditions: CellTiter-Glo ATP luminescence
# [2] = viability loss in pontine glioma line – cell-based, SU-DIPG-XIII, MIPE5.0, CellTiter-Glo, qHTS, dose response (AID 1347064; cut-off not given, nearly all actives have AC50 up to about 23 µM); conditions: CellTiter-Glo ATP luminescence
# [3] = JHH-DIPG-1 glioma cell viability, MIPE5.0 library, CellTiter-Glo luminescence, qHTS (AID 1347067; cut-off not given, nearly all actives have AC50 up to about 26 µM;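 also: cells exposed to compound for 48 hours before readout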); conditions: JHH-DIPG-1 glioma viability, CellTiter-Glo ATP luminescence
# [4] = growth inhibition of DIPG cells – cell-based, MIPE5.0 library, qHTS (AID 1347068; cut-off not given, nearly all actives have IC50 up to about 30 µM); conditions: SU-DIPG-XXV viability
# [5] = growth inhibition, single agent or in combination, cell-based, chromothripsis tumors, cisplatin or BGB combos (AID 1671449); conditions: LFS_MB_P medulloblastoma cells;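 also: cells exposed for 96 hours; 0% = vehicle DMSO and 100% = killing by high DMSO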
# [6] = growth inhibition, single agent and combos, cell-based, chromothripsis tumors, cisplatin or BGB combos (AID 1671450); conditions: HDN33 neuroblastoma cells, stronger effect = higher value;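 also: cells exposed to compound for four days; 0% = vehicle DMSO and 100% = cell killing by high DMSO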
# [7] = growth inhibition, single agents and combos, ICB984, cell-based, cisplatin or BGB combos, synergistic combos for chromothripsis tumors (AID 1671451; call rule not given here;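 also: cells exposed for 96 hours before readout; 0% = vehicle DMSO and 100% = killing by high DMSO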); conditions: ICB984 medulloblastoma cells, drug combinations, stronger effect = higher value
# [8] = growth inhibition, single agents and combos, LFS_MB_1R, cell-based, cisplatin or BGB combos, synergistic combos for chromothripsis tumors (AID 1671452); conditions: LFS_MB_1R medulloblastoma cells, stronger effect = higher value;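 also: cells exposed for 96 hours before readout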
# [9] = growth inhibition, single agents and combos, HTB85, cell-based, BGB or cisplatin IC20 combos, synergistic combos for chromothripsis tumors (AID 1671453); conditions: HTB85 osteosarcoma cells, drug combinations, stronger effect = higher value;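 also: cells exposed for 96 hours before readout; 0% = vehicle DMSO and 100% = high DMSO killing control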
# [10] = growth inhibition, single agents and combos, CRL2098, cell-based, BGB or cisplatin IC20 combos, synergistic combos for chromothripsis tumors (AID 1671454); conditions: CRL2098 osteosarcoma cells, drug combinations, stronger effect = higher value;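 also: cells exposed for 96 h before readout; 0% = vehicle DMSO and 100% = killing by high DMSO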
# [11] = growth inhibition, single agents and combos, HD-MB03, cell-based, BGB or cisplatin IC20 combos, synergistic combos for chromothripsis tumors (AID 1671455; in the data active = inhibition above about 83%;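 also: 0% = vehicle DMSO and 100% = high DMSO as cytotoxic control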); conditions: HD-MB03 medulloblastoma cells, stronger effect = higher value
# [12] = growth inhibition, single agents and combos, UWB1.289, cell-based, BGB or cisplatin combos, synergistic combos for chromothripsis tumors (AID 1671456); conditions: UWB1.289 ovarian carcinoma cells, stronger effect = higher value;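 also: cells exposed to compound for four days; 0% = vehicle DMSO and 100% = killing by high DMSO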
# [13] = growth inhibition, single agents and combos, LFS_MB_2R, cell-based, cisplatin combos, synergistic combos for chromothripsis tumors (AID 1671457); conditions: LFS_MB_2R medulloblastoma cells, stronger effect = higher value;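 also: cells exposed to compound for four days before readout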
# [14] = growth inhibition, MDA-MB-436, cell-based, BGB or cisplatin combos, synergistic combos for chromothripsis tumors (AID 1671458; call rule not given here;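 also: cells exposed for 96 hours; 0% = vehicle DMSO and 100% = killing by high DMSO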); conditions: MDA-MB-436 breast carcinoma growth inhibition, drug combinations, stronger effect = higher value
# [15] = UWB1.289_BRCA1 ovarian cancer growth, cell-based, BGB or cisplatin combinations (AID 1671459); conditions: UWB1.289 BRCA1 ovarian carcinoma, drug combinations, stronger effect = higher value
# [16] = drug combination toxicity in non-malignant astrocytes – cell-based, BGB or cisplatin IC20 combos, cytotoxicity control for chromothriptic childhood tumor combination screen (AID 1671460); conditions: Human astrocytes, viability inhibition, drug combinations, at 0.5 µM, stronger effect = higher value;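 also: cells exposed to compounds for 96 hours before viability readout; 0% = vehicle and 100% = killing control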
# [17] = BT084 cell growth, single and combined drugs, ICGC_MB145, cisplatin and BGB IC40 combos (AID 1671461); conditions: BT084 medulloblastoma cells, drug combinations, stronger effect = higher value;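 also: cells exposed to drugs for 96 hours; 0% = vehicle DMSO and 100% = high DMSO full killing control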
# [18] = RCMB18 cell growth, single agent and combined, cisplatin and BGB IC40 combos (AID 1671462); conditions: RCMB18 medulloblastoma cells, stronger effect = higher value;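 also: cells exposed to compound for four days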
# [19] = CRL1545 cell growth, single agent and combined, cisplatin and BGB IC20 combos (AID 1671464); conditions: CRL1545 osteosarcoma cells, stronger effect = higher value;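 also: cells exposed to compound for 96 hours before readout; 0% = vehicle DMSO and 100% = high DMSO killing control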
# [20] = measured here: combination with BGB IC40, at 0.05 µM
# [21] = measured here: with BGB IC20 combination, at 0.5 µM
# [22] = measured here: with cisplatin IC20 combination, at 0.5 µM
# [23] = measured here: combination with cisplatin, at 0.5 µM
# [24] = measured here: combination with cisplatin, at 5 µM
compound,measurement,setting,value
NC(=O)c1nc(F)c[nH]c1=O,outcome,[1],inactive
same,outcome,[2],inactive
same,outcome,[3],inactive
same,outcome,[4],inactive
same,inhibition,"[5]; at 0.5 µM, stronger effect = higher value",-5.96% (inactive)
same,inhibition,"[5]; measured here: combination with BGB IC20, at 0.005 µM",-6.89%
same,inhibition,"[5]; measured here: combination with BGB IC40, at 0.005 µM",86.3%
same,inhibition,[5]; [20],2.5%
same,inhibition,"[5]; measured here: combination with cisplatin, at 0.5 µM, stronger effect = higher value",-12.3%
same,inhibition,"[5]; measured here: combination with cisplatin, at 5 µM, stronger effect = higher value",-15%
same,inhibition,"[6]; BGB combo, at 5 µM",-13.7%
same,inhibition,[6]; at 0.5 µM,0.69% (inactive)
same,inhibition,"[6]; cisplatin combo, at 5 µM",-13.9%
same,inhibition,[6]; [21],-3.64%
same,inhibition,[6]; [22],-5.09%
same,inhibition,"[6]; single agent, at 5 µM",9.18%
same,inhibition,"[7]; BGB IC20 combo, at 0.005 µM",-3.29%
same,inhibition,"[7]; BGB IC40 combo, at 0.005 µM",-2.11%
same,inhibition,"[7]; BGB IC40 combo, at 0.05 µM",0.125%
same,inhibition,[7]; at 0.5 µM,0.29% (inactive)
same,inhibition,"[7]; cisplatin combo, at 0.05 µM",-4.93%
same,inhibition,"[7]; cisplatin combo, at 0.5 µM",4.34%
same,inhibition,"[7]; cisplatin combo, at 5 µM",4.92%
same,inhibition,"[7]; measured here: 5 uM single agent, at 5 µM",-8.47%
same,inhibition,[8]; at 0.5 µM,1.01% (inactive)
same,inhibition,[8]; [20],2.61%
same,inhibition,[8]; [23],-16.3%
same,inhibition,[8]; [24],16.6%
same,inhibition,[9]; at 0.5 µM,1.18% (inactive)
same,inhibition,"[9]; measured here: with BGB IC20, at 0.5 µM",-2.45%
same,inhibition,"[9]; measured here: with BGB IC20, at 5 µM",5.78%
same,inhibition,"[9]; measured here: with cisplatin IC20, at 0.5 µM",-2.57%
same,inhibition,"[9]; measured here: with cisplatin IC20, at 5 µM",4.67%
same,inhibition,"[9]; single agent, at 5 µM",17.5%
same,inhibition,[10]; at 0.5 µM,-7.02% (inactive)
same,inhibition,"[10]; measured here: combination with BGB at IC20, at 0.5 µM",-19%
same,inhibition,"[10]; measured here: combination with cisplatin at IC20, at 0.5 µM",9.34%
same,inhibition,[11]; at 0.5 µM,0.58% (inactive)
same,inhibition,"[11]; measured here: combo with BGB at IC20, at 0.5 µM",5.69%
same,inhibition,"[11]; measured here: combo with cisplatin at IC20, at 0.5 µM",-1.93%
same,inhibition,[12]; at 0.5 µM,4.26% (inactive)
same,inhibition,"[12]; measured here: inhibition with BGB combination, at 0.05 µM",6.54%
same,inhibition,"[12]; measured here: inhibition with cisplatin combination, at 0.05 µM",-1.23%
same,inhibition,[13]; at 0.5 µM,1.33% (inactive)
same,inhibition,[13]; [23],5.37%
same,inhibition,[13]; [24],9.87%
same,inhibition,[14]; at 0.5 µM,-2.87% (inactive)
same,inhibition,"[14]; measured here: BGB combination, at 0.5 µM",-1.29%
same,inhibition,"[14]; measured here: BGB combination, at 5 µM",-9.17%
same,inhibition,"[14]; measured here: cisplatin combination, at 0.5 µM",-10.9%
same,inhibition,"[14]; measured here: cisplatin combination, at 5 µM",-5.06%
same,inhibition,"[15]; BGB combination, concentration series, at 5 µM",-6.18%
same,inhibition,[15]; at 0.5 µM,1.49% (inactive)
same,inhibition,"[15]; cisplatin combination, concentration series, at 5 µM",2.48%
same,inhibition,[16],-3.48% (inactive)
same,inhibition,[16]; measured here: combo with BGB IC20,-7.39%
same,inhibition,[16]; measured here: combo with cisplatin IC20,-5.76%
same,inhibition,[17]; at 0.5 µM,-1.11% (inactive)
same,inhibition,"[17]; cisplatin combination, at 0.5 µM",6.95%
same,inhibition,"[17]; cisplatin combination, at 5 µM",-101%
same,inhibition,"[17]; measured here: BGB IC40 combination 0.05 uM, at 0.05 µM",-16.8%
same,inhibition,"[17]; single agent, at 5 µM",4.66%
same,inhibition,[18]; at 0.5 µM,-6.23% (inactive)
same,inhibition,"[18]; cisplatin combo, at 5 µM",8.94%
same,inhibition,"[18]; measured here: BGB IC40 combination, at 0.05 µM",-10.5%
same,inhibition,[18]; [23],-26.7%
same,inhibition,"[18]; single agent, at 5 µM",14.2%
same,inhibition,[19]; at 0.5 µM,13.8% (inactive)
same,inhibition,[19]; [21],6.76%
same,inhibition,[19]; [22],16%
same,inhibition,"[19]; single agent, at 0.05 µM",-15.2%
same,inhibition,"[19]; single agent, at 5 µM",-29.6%
